Source: PubChem BioAssay
M1 ag parental: counter-screen for M1 agonists: effect in parental CHO-K1 cells. hit rate 0.48% among 360,000. Fluo-8 calcium fluorescence; scaled to maximal ATP response, vehicle zero. activation, % at 3 µM; in the data active = activation above about 15%;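 note: untransfected CHO-K1 host cells lacking M1 receptor as counterscreen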
M1 PAM parental: nonselective calcium activators in parental CHO-K1 cells, primary screen, counter-screen for M1 PAM project, cell-based, Fluo-8 calcium fluorescence, full deck, 1536-well. ATP EC20; 0% at ATP EC20, 100% at ATP max. hit rate 0.02% among 360,000. activation, % at 3 µM;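 active = activation above the run cutoff, the mean activation of all test compounds plus 3 SD, cut at about 40% in these data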;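 note: peak over basal fluorescence ratio in a 140 s read after ATP addition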
CHO-K1 Ca antag: M1 antagonist counterscreen hit in parental CHO-K1 cells | ATP-induced calcium, Fluo-8 fluorescence | inhibition, % at 3 µM | hit rate 0.6% among 360,000 | AID 602250;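 active = inhibition above a per-plate cutoff, the plate's mean sample inhibition plus 3 SD, cut at about 24% in these data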
M1 antag: human M1 muscarinic receptor antagonists, primary screen, CHO-K1 cells, Fluo-8 calcium fluorescence, 1536-well; hit rate 1.3% among 360,000; CHO-K1 hM1, ACh EC80 antagonist; inhibition, % at 3 µM;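 active = percent inhibition above its own plate's cutoff, namely the mean of that plate's compound wells plus 3 SD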;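 note: peak over basal fluorescence ratio during 140 s after agonist addition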
Target sequence (P11229 whole entry, looked up): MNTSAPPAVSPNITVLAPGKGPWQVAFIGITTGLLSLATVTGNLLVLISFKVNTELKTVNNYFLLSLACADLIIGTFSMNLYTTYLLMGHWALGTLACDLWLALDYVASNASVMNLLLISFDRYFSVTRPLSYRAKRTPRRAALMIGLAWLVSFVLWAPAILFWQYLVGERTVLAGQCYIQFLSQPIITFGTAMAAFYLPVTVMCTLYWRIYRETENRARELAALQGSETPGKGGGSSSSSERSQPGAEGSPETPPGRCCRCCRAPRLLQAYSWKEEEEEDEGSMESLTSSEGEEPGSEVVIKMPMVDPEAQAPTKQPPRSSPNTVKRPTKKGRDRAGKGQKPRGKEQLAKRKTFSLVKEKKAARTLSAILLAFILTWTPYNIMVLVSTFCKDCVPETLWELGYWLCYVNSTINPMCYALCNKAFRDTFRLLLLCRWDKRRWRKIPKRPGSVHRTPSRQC
CHRM1 PAM: human M1 muscarinic receptor positive allosteric modulators, primary screen, CHO-K1 cells, Fluo-8 calcium fluorescence, 1536-well; CHO-K1 hM1, ACh EC20; 0% = ACh EC20, 100% = maximal ACh; activation, % at 3 µM; hit rate 0.088% among 360,000; in the data active = activation above about 19%, passing the limit was not always enough
CHRM1 agonist: human M1 muscarinic receptor agonists, primary screen, Fluo-8 calcium fluorescence, CHO-K1 cells, HTS; Muscarinic acetylcholine receptor M1 (Homo sapiens), P11229; CHO-K1 hM1, agonist mode; 0% DMSO, 100% acetylcholine EC100; activation, % at 3 µM; hit rate 0.33% among 360,000; AID 588814, 2011;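 active = activation above the run's mean compound activation plus 3 SD, cut at about 16% in these data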;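 note: peak over basal fluorescence ratio within a 140 s kinetic read after compound addition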
Numbers stand for hits. Most compounds without a hit are left out; they make up all but 2.3% or so of the library.

How did COc1cccc(CN(C)C(=O)C(Cc2ccccc2)NC(=O)c2ccccc2)c1OC (centres undefined) do in these assays?
M1 ag parental: inactive; M1 PAM parental: inactive; CHO-K1 Ca antag: inactive; M1 antag: 29; CHRM1 PAM: inactive; CHRM1 agonist: inactive

Results for CCN(c1cccc(C(F)(F)F)c1)S(=O)(=O)c1ccc2c(c1)CCN2C(=O)C1CC1 ?
M1 ag parental: inactive; M1 PAM parental: inactive; CHO-K1 Ca antag: inactive; M1 antag: 33; CHRM1 PAM: inactive; CHRM1 agonist: inactive

Results for O=[N+]([O-])c1ccc(N2CCCC2)c([N+](=O)[O-])c1 ?
M1 ag parental: inactive; M1 PAM parental: inactive; CHO-K1 Ca antag: inactive; M1 antag: inactive; CHRM1 PAM: inactive; CHRM1 agonist: inactive

Results for COc1cccc(-c2ncc3ccccc3c2COC(=O)c2ccco2)c1 ?
M1 ag parental: inactive; M1 PAM parental: inactive; CHO-K1 Ca antag: inactive; M1 antag: inactive; CHRM1 PAM: inactive; CHRM1 agonist: inactive

Results for CN(C(=O)c1cccc(NC(=O)Cc2ccc(NC(=O)C3CCCN(S(=O)(=O)c4cccc([N+](=O)[O-])c4)C3)cc2)c1)C1CCC1 (centres undefined) ?
M1 ag parental: inactive; M1 PAM parental: inactive; CHO-K1 Ca antag: inactive; M1 antag: inactive; CHRM1 PAM: inactive; CHRM1 agonist: inactive

Results for COC(=O)c1ccccc1NC(=O)CSc1nc(N)cc(N)n1 ?
M1 ag parental: inactive; M1 PAM parental: inactive; CHO-K1 Ca antag: 26.2; M1 antag: inactive; CHRM1 PAM: inactive; CHRM1 agonist: inactive

What do the screens show for `Cc1cc(C)nc(N2CCCC(C(=O)NCc3ccc4c(c3)OCO4)C2)n1` (centres undefined)?
M1 ag parental: inactive; M1 PAM parental: inactive; CHO-K1 Ca antag: inactive; M1 antag: inactive; CHRM1 PAM: inactive; CHRM1 agonist: inactive

Results for c1ccc(COc2ccc(CN3CCN(c4ccccn4)CC3)cc2)cc1 ?
M1 ag parental: inactive; M1 PAM parental: inactive; CHO-K1 Ca antag: inactive; M1 antag: 32; CHRM1 PAM: inactive; CHRM1 agonist: inactive

Results for CCC(=O)Nc1ccc(-c2cc3ccccc3oc2=O)cc1 ?
M1 ag parental: inactive; M1 PAM parental: inactive; CHO-K1 Ca antag: 25; M1 antag: inactive; CHRM1 PAM: inactive; CHRM1 agonist: inactive
